From the supplement of paper PMC7335073
The full ranking holds about 4,100 sequences; the median of “relative CpG methylation activity (normalised to average over all NNNCGNNN flanks)” is about 0.94, and the highest 2% start at about 1.9. The entries come from a sample that favours the highest values as a whole.

What follows are sequences tested against DNMT3B catalytic domain (mouse) (UniProt O88509) (assay: relative CpG methylation activity (normalised to average over all NNNCGNNN flanks) (relative (1 = mean)); higher = more methylation of the central CpG). Conditions: system: in vitro, murine catalytic domain; CpG state: hemimethylated substrate pool; residues: 558-859.
Experimental: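 Deep enzymology: a pool of dsDNA substrates with a central CpG flanked by 10 random nucleotides on each side was methylated by the murine DNMT3A or DNMT3B catalytic domain (0.8 mM SAM, 37 °C, 60 min). Methylation was then read out by hairpin ligation, bisulfite conversion and NGS. Values are the average methylation of each NNNCGNNN context (±3 flanks; the outer flanks are random and averaged over), normalised to the overall mean, so 1 = average activity.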

Chain of DNMT3B catalytic domain (mouse) (O88509 558-859): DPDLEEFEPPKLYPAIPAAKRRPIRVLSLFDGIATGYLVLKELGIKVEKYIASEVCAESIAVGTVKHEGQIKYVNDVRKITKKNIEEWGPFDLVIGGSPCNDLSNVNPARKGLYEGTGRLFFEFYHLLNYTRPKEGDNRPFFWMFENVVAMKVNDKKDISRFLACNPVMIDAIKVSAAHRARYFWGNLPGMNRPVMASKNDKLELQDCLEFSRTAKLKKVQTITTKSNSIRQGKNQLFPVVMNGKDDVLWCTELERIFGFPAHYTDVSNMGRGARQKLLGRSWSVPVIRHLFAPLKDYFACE

Question: TTACGGGT was tested. Which “relative CpG methylation activity” value did it give?
Answer: 1.83

Question: TATCGGCA was tested. Which “relative CpG methylation activity” value did it give?
Answer: 1.95

Question: With GTACGCTC as the sequence, how does the “relative CpG methylation activity” value read?
Answer: 1.53

Question: For ATCCGAGC, which “relative CpG methylation activity” value is on record?
Answer: 1.68

Question: For GTACGGCT, which “relative CpG methylation activity” value is on record?
Answer: 1.56

Question: For GTACGAGT, which “relative CpG methylation activity” value is on record?
Answer: 1.48

Question: Which “relative CpG methylation activity” value does the source give for CTACGATC here?
Answer: 1.92

Question: CATCGAAC was tested. Which “relative CpG methylation activity” value did it give?
Answer: 1.6

Question: Which “relative CpG methylation activity” value does the source give for AAACGGCC here?
Answer: 1.76

Question: TTACGTAC was tested. Which “relative CpG methylation activity” value did it give?
Answer: 1.95

Question: With ATTCGGCC as the sequence, how does the “relative CpG methylation activity” value read?
Answer: 2.04

Question: For CTCCGAGA, which “relative CpG methylation activity” value is on record?
Answer: 1.73

Question: How did the “relative CpG methylation activity” value turn out when ATACGGCG was run?
Answer: 2.11

Question: How did the “relative CpG methylation activity” value turn out when ACGCGCGA was run?
Answer: 0.411

Question: For TTTCGGGA, which “relative CpG methylation activity” value is on record?
Answer: 1.79

Question: CGACGGGG was tested. Which “relative CpG methylation activity” value did it give?
Answer: 0.808

Question: CTCCGGCA was tested. Which “relative CpG methylation activity” value did it give?
Answer: 1.88

Question: TGTCGCCC was tested. Which “relative CpG methylation activity” value did it give?
Answer: 0.734

Question: TTGCGAAG was tested. Which “relative CpG methylation activity” value did it give?
Answer: 0.966

Question: How did the “relative CpG methylation activity” value turn out when TTCCGGGC was run?
Answer: 1.7

Question: For GTTCGGTC, which “relative CpG methylation activity” value is on record?
Answer: 1.15

Question: TCCCGGCG was tested. Which “relative CpG methylation activity” value did it give?
Answer: 1.87

Question: CTACGAGG was tested. Which “relative CpG methylation activity” value did it give?
Answer: 1.68

Question: How did the “relative CpG methylation activity” value turn out when CAACGGGA was run?
Answer: 1.82

Question: GTACGAGC was tested. Which “relative CpG methylation activity” value did it give?
Answer: 1.83

Question: With CAGCGACA as the sequence, how does the “relative CpG methylation activity” value read?
Answer: 0.777

Question: With ATACGGGA as the sequence, how does the “relative CpG methylation activity” value read?
Answer: 1.66

Question: With TACCGTGT as the sequence, how does the “relative CpG methylation activity” value read?
Answer: 0.198

Question: AGACGGCG was tested. Which “relative CpG methylation activity” value did it give?
Answer: 1.94

Question: With GATCGTTG as the sequence, how does the “relative CpG methylation activity” value read?
Answer: 0.455

Question: For GTTCGGGC, which “relative CpG methylation activity” value is on record?
Answer: 1.53

Question: How did the “relative CpG methylation activity” value turn out when CCTCGATT was run?
Answer: 1.35

Question: With AATCGGCA as the sequence, how does the “relative CpG methylation activity” value read?
Answer: 1.74

Question: For AGTCGGTG, which “relative CpG methylation activity” value is on record?
Answer: 0.863

Question: How did the “relative CpG methylation activity” value turn out when TTTCGGGT was run?
Answer: 2.02

Question: How did the “relative CpG methylation activity” value turn out when CGACGGCG was run?
Answer: 1.93

Question: How did the “relative CpG methylation activity” value turn out when GCCCGGCT was run?
Answer: 1.4

Question: ATTCGCAG was tested. Which “relative CpG methylation activity” value did it give?
Answer: 0.453

Question: Which “relative CpG methylation activity” value does the source give for TGGCGTGT here?
Answer: 0.0208

Question: For AGACGGCC, which “relative CpG methylation activity” value is on record?
Answer: 1.71

Question: How did the “relative CpG methylation activity” value turn out when AGTCGACA was run?
Answer: 1.24

Question: With GTCCGGGC as the sequence, how does the “relative CpG methylation activity” value read?
Answer: 1.53

Question: AAACGAGA was tested. Which “relative CpG methylation activity” value did it give?
Answer: 1.9

Question: Which “relative CpG methylation activity” value does the source give for GTTCGGAC here?
Answer: 1.37

Question: How did the “relative CpG methylation activity” value turn out when GTACGATC was run?
Answer: 1.73

Question: Which “relative CpG methylation activity” value does the source give for ATTCGAGA here?
Answer: 1.83

Question: How did the “relative CpG methylation activity” value turn out when ACGCGTAG was run?
Answer: 0.632

Question: How did the “relative CpG methylation activity” value turn out when TTACGCCG was run?
Answer: 1.59

Question: CGCCGTAG was tested. Which “relative CpG methylation activity” value did it give?
Answer: 0.147

Question: GACCGTTT was tested. Which “relative CpG methylation activity” value did it give?
Answer: 0.177

Question: How did the “relative CpG methylation activity” value turn out when AAACGTTA was run?
Answer: 0.806

Question: For CATCGCTA, which “relative CpG methylation activity” value is on record?
Answer: 0.882

Question: With GTACGGTA as the sequence, how does the “relative CpG methylation activity” value read?
Answer: 1.61

Question: CAGCGACC was tested. Which “relative CpG methylation activity” value did it give?
Answer: 0.972

Question: ATCCGGTT was tested. Which “relative CpG methylation activity” value did it give?
Answer: 1.46

Question: ATACGGCC was tested. Which “relative CpG methylation activity” value did it give?
Answer: 2.01

Question: Which “relative CpG methylation activity” value does the source give for ATCCGTCC here?
Answer: 1.35

Question: For ACGCGATT, which “relative CpG methylation activity” value is on record?
Answer: 1.09

Question: How did the “relative CpG methylation activity” value turn out when GATCGCTG was run?
Answer: 0.405

Question: ATTCGGCG was tested. Which “relative CpG methylation activity” value did it give?
Answer: 1.77

Question: For GAACGGCG, which “relative CpG methylation activity” value is on record?
Answer: 1.53

Question: How did the “relative CpG methylation activity” value turn out when TCACGACC was run?
Answer: 1.17

Question: Which “relative CpG methylation activity” value does the source give for TTCCGGCG here?
Answer: 2.04

Question: For ACTCGGCG, which “relative CpG methylation activity” value is on record?
Answer: 1.6

Question: Which “relative CpG methylation activity” value does the source give for GATCGAAC here?
Answer: 1.16

Question: How did the “relative CpG methylation activity” value turn out when TTTCGATC was run?
Answer: 1.95

Question: Which “relative CpG methylation activity” value does the source give for GCACGCTG here?
Answer: 0.98

Question: TTACGTCC was tested. Which “relative CpG methylation activity” value did it give?
Answer: 1.93

Question: For TCCCGGGG, which “relative CpG methylation activity” value is on record?
Answer: 1.21

Question: For GCTCGATG, which “relative CpG methylation activity” value is on record?
Answer: 1

Question: How did the “relative CpG methylation activity” value turn out when CTACGAGA was run?
Answer: 1.96

Question: Which “relative CpG methylation activity” value does the source give for TTCCGATC here?
Answer: 2.31

Question: Which “relative CpG methylation activity” value does the source give for GTCCGTAT here?
Answer: 0.661

Question: Which “relative CpG methylation activity” value does the source give for GTACGACT here?
Answer: 1.46

Question: GGCCGTGG was tested. Which “relative CpG methylation activity” value did it give?
Answer: 0.0382

Question: How did the “relative CpG methylation activity” value turn out when CTACGACG was run?
Answer: 1.81

Question: How did the “relative CpG methylation activity” value turn out when TTACGATC was run?
Answer: 2.01

Question: For AAGCGCCG, which “relative CpG methylation activity” value is on record?
Answer: 0.713

Question: With TCCCGGCA as the sequence, how does the “relative CpG methylation activity” value read?
Answer: 1.62

Question: ATACGTCC was tested. Which “relative CpG methylation activity” value did it give?
Answer: 1.54

Question: CTGCGGAA was tested. Which “relative CpG methylation activity” value did it give?
Answer: 0.922

Question: How did the “relative CpG methylation activity” value turn out when TTTCGGCC was run?
Answer: 1.65

Question: Which “relative CpG methylation activity” value does the source give for TTACGATT here?
Answer: 2.01

Question: Which “relative CpG methylation activity” value does the source give for GAGCGTAT here?
Answer: 0.648

Question: CTACGAGT was tested. Which “relative CpG methylation activity” value did it give?
Answer: 1.96

Question: TTGCGGCT was tested. Which “relative CpG methylation activity” value did it give?
Answer: 1.95

Question: With CCTCGCCA as the sequence, how does the “relative CpG methylation activity” value read?
Answer: 1.05

Question: With ACCCGCGA as the sequence, how does the “relative CpG methylation activity” value read?
Answer: 0.371

Question: With CAACGGGG as the sequence, how does the “relative CpG methylation activity” value read?
Answer: 1.39

Question: For AGGCGATC, which “relative CpG methylation activity” value is on record?
Answer: 1.05

Question: For AGTCGGAT, which “relative CpG methylation activity” value is on record?
Answer: 0.542

Question: CTCCGAGT was tested. Which “relative CpG methylation activity” value did it give?
Answer: 1.99

Question: CCCCGTTA was tested. Which “relative CpG methylation activity” value did it give?
Answer: 0.69

Question: With CAACGGCA as the sequence, how does the “relative CpG methylation activity” value read?
Answer: 1.74

Question: How did the “relative CpG methylation activity” value turn out when CGGCGAAG was run?
Answer: 0.694

Question: With CTACGGCG as the sequence, how does the “relative CpG methylation activity” value read?
Answer: 2.04

Question: For CTACGGGT, which “relative CpG methylation activity” value is on record?
Answer: 1.94

Question: GTCCGTCT was tested. Which “relative CpG methylation activity” value did it give?
Answer: 0.827
